Compound activity: PubChem BioAssay, several laboratories
CYP2C19 activ – human CYP2C19 activators, primary screen, biochemical, luminescence | 96,000 tested, under 10 active | Cytochrome P450 2C19 (Homo sapiens), P33261 | activation factor at 5 µM | recombinant CYP2C19, luciferin-H EGE luminescence; hits give high values; 0 = fully inhibited enzyme, 1 = untreated enzyme;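 active means activation factor of at least 2 at 5 µM in the primary screen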;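 further: 0 = wells with 2.5 mM tranylcypromine and 1 = vehicle-only wells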
Cav32 inh – Cav3.2 calcium influx blockers – cell-based, Fluo-4 calcium fluorescence, FDSS, MLSMR library, primary screen; Cav3.2-expressing cells; hits give low values; Voltage-dependent T-type calcium channel subunit alpha-1H (Homo sapiens), O95180; 4% of 100,000 active; B-score at 10 µM;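 active means single-dose well whose peak fluorescence ratio is a statistical outlier from its plate by either plate-standardised score or position-corrected B-score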
CYP2C19 inhib – blockers of cytochrome P450 2C19 activity – biochemical, luminescence, ADME assay, primary screen; AID 778, 2007; CYP2C19 Supersomes, luciferin-H EGE luminescence, 30 min; P33261; 21% of 96,000 active; inhibition, % at 5 µM;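 active means CYP2C19 inhibition above a set limit at 5 µM in the primary screen, cut at about 50% in these data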;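 further: plate controls were negative control wells for no effect and 2.5 mM tranylcypromine positive control for full effect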
CYP2C9 inh – blockers of cytochrome P450 2C9 activity – biochemical, luminescence, ADME assay, primary screen. P11712. CYP2C9 Supersomes, luciferin-H conversion. 20% of 96,000 active. inhibition, % at 5 µM;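 active means blocking of liver enzyme CYP2C9 beyond about 50% at 5 µM, limit read from the data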
CYP2C9 activ – human CYP2C9 activators, primary screen, biochemical, luminescence; AID 1024, 2008; activation factor at 5 µM; 1.4% of 96,000 active; Cytochrome P450 2C9 (Homo sapiens), P11712; recombinant CYP2C9, luciferin-H conversion; hits give high values; factor 1 = untreated enzyme, 0 = blocked;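 active means activation factor of 2 or more for CYP2C9 at a 5 µM dose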;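 further: 0 = sulfaphenazole-blocked wells and 1 = vehicle-only wells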
* marks the source's active call; other numbers are inactive results; / = no result shown. In the library only some 27% were active in any assay of this set; here they are far more common.

SMILES	CYP2C19 activ	Cav32 inh	CYP2C19 inhib	CYP2C9 inh	CYP2C9 activ
CCN(CC)C(=O)N1CCc2ccccc2C1CN1C(=O)c2ccccc2C1=O (stereo not drawn)	/	-4.19*	/	/	/
COc1cc(NC(=O)NCc2ccncc2)cc(OC)c1OC	0.4	0.153	61.5*	67.1*	0.3
CN(C)CCN1C(=O)C(=O)/C(=C(/O)c2ccc(OCc3ccccc3)cc2)C1c1ccncc1 (stereo not drawn)	0.9	0.00845	9.1	-4.6	1
Cc1cc(Br)ccc1NC(=O)CNC(=O)CSc1n[nH]c(N)n1	1.1	0.785	-11.2	2.9	1
Cc1ccc(C(=O)Nc2ccccc2-c2ccccc2)cc1[N+](=O)[O-]	0.6	-1.08	37.1	50.1*	0.5
COc1cc(S(=O)(=O)N2CCOCC2)ccc1NC(=O)c1cc2c(s1)CCC2	0.5	-0.594	46.4	68.2*	0.3
CCCc1cc(=O)[nH]c(SCc2cc(C(=O)OC)c(C)o2)n1	0.2	-1.42	77.3*	86.9*	0.1
Nc1c(S(=O)(=O)c2cccs2)c2nc3ccccc3nc2n1Cc1ccc2c(c1)OCO2	0.6	-0.88	42.4	90.9*	0.1
C(=C\CSc1nnnn1-c1ccccc1)/CSc1nnnn1-c1ccccc1	0.9	-2.53	5.8	20.1	0.8
CSc1nnc2c(n1)OC(C)N(C(=O)c1ccccc1)c1ccccc1-2 (stereo not drawn)	0.8	-0.344	23.8	53.9*	0.5
CCOC(=O)c1c(-c2ccc(OC)cc2)csc1NC(=O)CSc1ccccc1	0.8	-4.76*	19.0	49.2	0.5
CCn1c(CSc2nc3ccccc3s2)nc2ccccc21	0	-5.67*	97.7*	-26.6	1.3
Cc1nonc1NC(=O)CSc1nc(C2CCCCC2)nc2ccccc12	1	-0.234	1.6	50.1*	0.5
COc1ccccc1NS(=O)(=O)c1cccc(C(=O)NN)c1	0	0.316	97.3*	-19.1	1.2
CCN(CC)CCNC(=O)C1c2ccccc2C(=O)N(CCOC)C1c1ccc(F)cc1 (stereo not drawn)	1.3	1.54	-33.4	-29.2	1.3
COc1ccc(C2C(C#N)=C(N)Oc3cc(C)n(CCN4CCOCC4)c(=O)c32)cc1OC (stereo not drawn)	0.9	0.397	9.7	14.2	0.9
CC(=O)N1CCN(S(=O)(=O)c2ccc(C)cc2)C1c1ccc(N(C)C)cc1 (stereo not drawn)	0.6	-0.329	43.6	2.2	1
O=C(CCNS(=O)(=O)c1ccc(Br)s1)Nc1ccc(Cl)cc1	0.6	-1.77	41.5	-99.8	2*
Cc1cccc(-n2ncc3c(NC(C)C)ncnc32)c1	0.9	0.12	7.5	11.6	0.9
O=C(Cn1cc(C(=O)c2ccco2)c2ccccc21)NC1CCCC1	0.6	1.84	40.5	41.8	0.6
Cc1cc(C)cc(-n2nnc(C(=O)NCc3ccccc3Cl)c2N)c1	0.9	-0.494	8.3	-175.5	2.8*
COC(=O)c1ccccc1NC(=S)NC(=O)c1ccccc1C	0.5	/	51.2*	26.7	0.7
CCOC(=O)c1c(-c2ccccc2)csc1NC(=O)c1cccc(N2C(=O)CCC2=O)c1	0.6	1.2	45.0	83.8*	0.2
COc1ccc2c(c1)-c1c(sn(-c3ccc(OC)c(OC)c3)c1=S)C(C)(C)N2	0.7	-4.07	25.1	59.4*	0.4
Cc1ccc(/C=C2/NC(=O)N(c3ccccc3)C2=O)o1	0.3	0.947	68.2*	-6.3	1.1
SMILES	CYP2C19 activ	Cav32 inh	CYP2C19 inhib	CYP2C9 inh	CYP2C9 activ
CCOC(=O)c1ccc(COC(=O)c2ccc3c(c2)-c2ccccc2C3=O)cc1	0.8	-2.37	17.5	-2.4	1
CCOC(=O)c1cnc2c(C)cccc2c1NCCc1ccc(OC)c(OC)c1	0	-0.953	97.0*	90.2*	0.1
Fc1ccccc1CSc1nnc(Cn2cnc3ccccc32)n1-c1ccccc1	0.2	-1.13	83.3*	32.1	0.7
CCNC(=O)N1c2ccc(OC)cc2C(C)=CC1(C)C	0.6	0.2	41.7	36.2	0.6
O=C(CSc1cn(CCNC(=O)c2cccs2)c2ccccc12)NCc1ccccc1	0.1	-3.97	86.5*	97.9*	0
CCCOc1ccc(CC(=O)NCC2(c3ccccc3)CCOCC2)cc1OC	0.7	0.879	27.7	32.3	0.7
O=S(=O)(NCc1cccs1)c1cccc2cccnc12	0.7	-0.51	27.8	-183.7	2.8*
Cc1c(S(=O)(=O)Nc2cccc(Cl)c2)c(=O)n(C)c(=O)n1C	0.5	0.778	50.9*	15.0	0.8
O=C(CSc1cn(Cc2ccccc2)c2ccccc12)Nc1nccs1	0	-4.35*	95.9*	98.7*	0
CCOc1ccc(OCc2ccc(C(=O)NCc3ccncc3)o2)cc1	0.1	1.01	91.9*	79.9*	0.2
